High-throughput results deposited in PubChem by National Center for Advancing Translational Sciences (NCATS).
Six1-Eya2 blk: inhibitors of human Six1/Eya2 interaction. Q15475+O00167. AlphaScreen GST-Six1/His-Eya2 binding, biochemical; hits give low values. activity change, % (test concentration not listed). 360,000 tested, 0.56% active. AID 651725
Target sequence (O00167 whole entry, looked up): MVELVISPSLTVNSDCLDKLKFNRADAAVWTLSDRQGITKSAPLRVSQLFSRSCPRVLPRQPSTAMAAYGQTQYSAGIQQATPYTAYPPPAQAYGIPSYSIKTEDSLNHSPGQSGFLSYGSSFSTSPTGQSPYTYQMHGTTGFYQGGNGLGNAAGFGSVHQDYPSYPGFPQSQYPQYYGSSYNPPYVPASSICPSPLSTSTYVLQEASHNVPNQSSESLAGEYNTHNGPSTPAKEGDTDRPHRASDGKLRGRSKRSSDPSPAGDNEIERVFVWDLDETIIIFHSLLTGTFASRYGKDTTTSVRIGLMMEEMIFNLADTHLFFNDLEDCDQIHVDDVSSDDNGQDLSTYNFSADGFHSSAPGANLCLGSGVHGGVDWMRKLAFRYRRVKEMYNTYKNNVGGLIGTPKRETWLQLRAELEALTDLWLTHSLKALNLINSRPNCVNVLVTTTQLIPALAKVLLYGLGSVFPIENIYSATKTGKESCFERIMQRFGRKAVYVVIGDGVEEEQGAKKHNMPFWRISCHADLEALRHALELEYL
Target sequence (Q15475 whole entry, looked up): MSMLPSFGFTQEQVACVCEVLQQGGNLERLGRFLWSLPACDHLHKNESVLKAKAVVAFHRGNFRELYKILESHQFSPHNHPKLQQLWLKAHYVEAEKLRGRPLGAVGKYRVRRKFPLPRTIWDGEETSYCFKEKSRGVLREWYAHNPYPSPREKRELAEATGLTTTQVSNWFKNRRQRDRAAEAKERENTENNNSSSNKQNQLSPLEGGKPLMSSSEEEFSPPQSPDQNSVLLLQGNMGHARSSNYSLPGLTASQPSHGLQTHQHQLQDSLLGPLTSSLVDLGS
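AlphaScreen with GST-Six1 and His-Eya2 (5X mix: 250 nM and 500 nM), glutathione donor and nickel acceptor beads; buffer 50 mM Tris pH 8.0, 300 mM NaCl, 1 mM TCEP; 1 h at 37 C in the dark.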
CCT modulator: changes cytosolic chaperonin activity. activity change, % (test concentration not listed), hits read low. 360,000 tested, 0.3% active. AID 651819. purified chaperonin ATPase assay, HTRF ADP detection, 30 min; in the data active = activity change below about -30%
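ATPase activity: ADP formed was measured by HTRF Transcreener (665/615 nm ratio) after 30 min at 37 deg C with 10 uM ATP. Compounds screened at one 76 uM concentration against 40 or 20 nM TRiC in Tris pH 7.4/KCl/MgCl2/DTT buffer.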
CtBP-E1A inh: inhibitors of CtBP/E1A interaction. AID 651724. activity change, % (concentration not given with the values). 340,000 tested, 0.49% active. AlphaScreen GST-E1A/His-CtBP binding, 1536-well; hits give low values
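Protein mix (5X: 125 nM each GST-E1A, His-CtBP) was incubated with pinned compound 2 h at 37 deg C in dark, in 50 mM Tris pH 8.0 buffer with 300 mM NaCl. Glutathione donor and nickel acceptor beads followed; AlphaScreen signal read after 1 h.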
pAkt inh: blocks phosphorylation of Akt. Neuro2A IGF-stimulated pAkt S473 HTRF, 20 min; hits give low values. activity change, % for hits at 50 µM. 360,000 tested, 0.32% active; in the data active = activity change below about -80%; inconclusive = mostly about -51% to -80%
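Single-point screen (50 µM final compound) in Neuro2A cells stimulated 20 min with 6 nM IGF at 37 deg C. After lysis, Ser473-phosphorylated Akt read by HTRF (ex 330 nm, em 615/665 nm) as the 665/615 ratio.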
Each line names hits and unclear results; the compound was inactive in the other large screens. This is a sample that favours compounds with a hit; in the whole collection about 1.2% have one here. Rule as the data show it, unless noted: active = activity change below about -65%; inconclusive = mostly about -30% to -63%; inactive = weaker than that.

CC(=O)N1CN(Cc2ccccn2)Cc2c1sc1c2CCCC1	Six1-Eya2 blk -74, CtBP-E1A inh inconclusive
O=C(NCC1CCCO1)C(=O)N/N=C/c1cc(Cl)ccc1O (stereo not given)	Six1-Eya2 blk -80, CtBP-E1A inh -94
CCOC(=O)C1CCN(C(=O)c2ccc(S(=O)(=O)Nc3ccccc3OC)cc2)CC1	none
CC(C)(C)C(=O)COc1ccccc1[N+](=O)[O-]	CCT modulator -48
CCCCn1c(N)c(N(CCOC)C(=O)c2ccc(-c3ccc(C(C)=O)cc3)o2)c(=O)[nH]c1=O	none
COc1ccc(C2=Nn3c(nnc3-c3ccco3)SC2)cc1	Six1-Eya2 blk -66, CtBP-E1A inh -80
Fc1ccc(CN2CCCCCC2)c(F)c1	none
O=[N+]([O-])c1cccc(COc2ccccc2CN2CCCC2)c1	none
O=c1ccn([C@@H]2O[C@H](CNCC3=Cc4cc(O)ccc4OC3)[C@@H](O)[C@H]2O)c(=O)[nH]1	none
COC(=O)c1cc2c(-c3ccccc3)cc3ccccn3c-2c1C(=O)OC	Six1-Eya2 blk inconclusive, CtBP-E1A inh inconclusive
Nc1ncnc2nc(SCc3ccccc3)[nH]c12	pAkt inh -113.0%
CCCCOc1ccccc1C1NC(=O)CCC1[N+](=O)[O-] (stereo not given)	none
CCOC(=O)C1=C(C)N=C2SC=C(C)N2C1c1ccc(OC)cc1 (stereo not given)	none
Cc1sc2nc(-c3ccc(Br)cc3)oc(=O)c2c1C	CCT modulator -38
CCCn1nnnc1SCC(=O)Nc1ccc(F)cc1	none
COc1cc2c(cc1OC)-c1cc(NC3CCCCCCC3)nc(=O)n1CC2	Six1-Eya2 blk -80, CtBP-E1A inh -85
COc1ccccc1N(CC(=O)N/N=C/c1c(O)ccc2ccccc12)S(C)(=O)=O	Six1-Eya2 blk -71.1, CtBP-E1A inh inconclusive
CCNc1nc(Oc2ccc(C(=O)OC)cc2)nc(N(C)C)n1	none
COCCOC(=O)C1=C(C)NC2=C(C(=O)CC(C)(C)C2)C1c1cccnc1 (stereo not given)	pAkt inh -108.0%
Cc1ccc(C)n1-c1sccc1C(=O)O	Six1-Eya2 blk -67.9
COc1ccc(C(=O)/C=C/c2ccsc2)cc1CSCC(=O)O	none
COc1ccc(Nc2c([N+](=O)[O-])ccc3c2=NC2(CCCCC2)N=3)cc1	Six1-Eya2 blk -78.4, CtBP-E1A inh -75.9
O=S(=O)(NCC(c1ccc2c(c1)OCO2)N1CCOCC1)c1ccccc1 (stereo not given)	none
Cc1ccccc1N1CCN(C2CCCN(C(=O)c3cn4cccc(C)c4n3)C2)CC1 (stereo not given)	none
O=C(CSc1nnnn1Cc1ccccc1)N1CCN(c2ccccc2)CC1	CCT modulator -37
CC1CCc2c(sc(NC(=O)c3cccs3)c2C(=O)O)C1 (stereo not given)	none
C/C(=N\N1CCN(c2ccccc2)CC1)c1ccc(O)cc1	none
COc1ccc(CCNc2nc(=S)[nH]c3cc(OC)c(OC)cc23)cc1OC	Six1-Eya2 blk -88.0 (no result: CtBP-E1A inh)
C1CCC(n2nnnc2CN2CCN(C3CCCC3)CC2)CC1	none
C=CCNC(=S)NNc1nc(Nc2ccccc2)nc(N2CCCCC2)n1	none (no result: CtBP-E1A inh)
COCCCNCCOc1ccc(C)cc1[N+](=O)[O-]	none
COc1cc2c(cc1OC)-c1cc(NC3CCCCC3)nc(=O)n1CC2	Six1-Eya2 blk -65, CtBP-E1A inh -66 (no result: pAkt inh)
O=C(NN=C1CCC(=NNC(=O)c2ccccn2)CC1)c1ccccn1	Six1-Eya2 blk -67.5, CtBP-E1A inh -75.1
COc1cc2c(cc1OC)-c1cc(NCc3ccccn3)nc(=O)n1CC2	Six1-Eya2 blk -78, CtBP-E1A inh inconclusive
COC(=O)C1CCN(c2ccc([N+](=O)[O-])cc2)CC1	CCT modulator -66
COC(=O)c1ccc(N)cc1O	none
Cn1c(N)c(C(=O)COC(=O)C2CCC(C(C)(C)C)CC2)c(=O)n(C)c1=O (stereo not given)	pAkt inh -107.7%
COc1ccccc1NC(=S)NN=C(C)c1ccccn1	Six1-Eya2 blk -72, CtBP-E1A inh -81
O=C1c2ccsc2SCCN1Cc1c(Cl)cccc1Cl	none
Nc1c(Cl)cc2c(c1Br)Cc1ccccc1-2	none
COc1cc(C(=S)N2CCOCC2)cc(OC)c1OC(=O)c1ccc(F)cc1	none
CC(=NNC(=S)Nc1ccc(C)cc1)c1ccccn1	Six1-Eya2 blk -85
O=C1C(Nc2ccccc2)=C(N2CCCCC2)C(=O)c2ccccc21	none
O=C(NCc1ccccn1)Nc1cc(Cl)ccc1Cl	none
COc1cnc(-c2ccccn2)nc1Sc1ccccc1Cl	Six1-Eya2 blk inconclusive, CtBP-E1A inh inconclusive
CCOC(=O)Cn1c(=O)n(CC(=O)OCC)c2ccccc21	none
CCN(CC)CCN(C(=O)CN1C(=O)c2ccccc2C1=O)c1nc2cc3c(cc2s1)OCO3	CtBP-E1A inh -83
COc1cccc(-c2coc3cc4oc(=O)c(CCC(=O)O)c(C)c4cc23)c1	Six1-Eya2 blk -77, CtBP-E1A inh -67
CCc1cccc2c(C(=O)CSc3nnc(C4CC4)o3)c[nH]c12	none
Cc1ccc(CNC(=O)c2cc3c(=O)n(C)c4ccccc4c3n2C)cc1	CCT modulator -32
Nc1ccc2c(c1Br)Cc1ccccc1-2	CCT modulator -41
COc1ccc(C)cc1NC(=O)CSc1nnc(COc2ccccc2)n1Cc1ccco1	pAkt inh -98%
O=C(c1cccc(C(F)(F)F)c1)C1CCCN(C(=O)CCCN2CCCC2=O)C1 (stereo not given)	none (no result: CtBP-E1A inh)
CCN(Cc1ccccc1)c1ccccc1	none
COc1cnc(-c2ccccn2)nc1N(C)C	Six1-Eya2 blk -89, CtBP-E1A inh -94
CC(=O)Nc1nc(C)c(C(C)=O)s1	pAkt inh -105.9%
O=C(N/N=C\c1ccc(O)c([N+](=O)[O-])c1)C1COc2ccccc2O1 (stereo not given)	none (no result: CtBP-E1A inh)
CCN(CCCNc1cc2c(c(N)c1S(=O)(=O)O)C(=O)c1ccccc1C2=O)c1ccccc1	Six1-Eya2 blk -65
COc1cccc(NC(=O)c2ccc3snnc3c2)c1	pAkt inh -112.6%
COc1ccccc1/C=N\Nc1ccccc1[N+](=O)[O-]	none
Cc1ccc(C)c(NC(=O)CSc2nnc(CSc3nc(C)cc(C)n3)n2Cc2ccco2)c1	pAkt inh -91%
CCN(CC)c1ccc(/C=N/Nc2nc(C)cc(=O)[nH]2)c(O)c1	Six1-Eya2 blk -92, CtBP-E1A inh -98
Cn1nc(C(=O)Nc2ccc3c(c2)OCO3)c2ccccc2c1=O	Six1-Eya2 blk inconclusive, CtBP-E1A inh -86
COc1cccc2c(SCC(=O)N/N=C/c3ccccc3)cc(C)nc12	none
COc1ccc2nc(NC(=O)c3ccccc3C(=O)O)sc2c1	none
